Records with an inconclusive call do not appear. Where a call stands in place of a potency, no number is given. Unmarked numbers belong to inactive results. The source made the active and inactive calls. Calls follow the shape of the dose curve; as a rule, active = well fitted cell-killing curve with a large enough effect in the repeat runs; inconclusive = weak or mixed curves, or effect the other way; inactive = no such curve, though single readings can be large or run the other way.
Test: qHTS assay for identifying genotoxic compounds that show differential cytotoxicity against isogenic chicken DT40 cell lines with known DNA damage response pathways - Rev3 mutant cell line (AID 743014); also: nearly all actives have a fitted effect of over 55% in size
Conditions: chicken DT40 Rev3-/- viability, CellTiter-Glo, 40 h; series mostly up to 68.4 µM
Source text: National Center for Advancing Translational Sciences [NCATS]
NIH Chemical Genomics Center [NCGC]
U.S. Environmental Protection Agency [EPA]
National Institutes of Environmental Health Sciences [NIEHS]
National Toxicology Program [NTP]
U.S. Food and Drug Administration [FDA]
DNA repair pathways play a critical role in cellular homeostasis by repairing DNA damage induced by endogenous processes and xenobiotics. Isogenic chicken DT40 cell lines deficient in different DNA repair pathways can be used to identify genotoxic compounds and aid in characterizing the nature of the DNA damage induced. Two DNA repair-deficient cell lines with disrupted genes, Rad54/Ku70 or Rev3, were used to screen the Tox21 10K compound library. Possible genotoxicity was based on the presence of a significant increase in cytotoxicity in one or more of the DNA repair-deficient cell lines compared to that observed in the parental DNA repair-proficient cell line. CellTiter Glo viability assay (Promega, Madison, WI) was used to measure cell viability in these cells after compound treatment. This assay includes the data from the Rev3 mutant cell line.
Tox21 Assay Protocol Summary:
300 DT40 mutant cells in 5 uL/well were dispensed into white, solid-bottom 1536-well plates using a Multidrop Combi (ThermoFisher Scientific, Waltham, MA) dispenser. After the assay plates were incubated at 37 C/5% CO2 for approximately 0.5 hour, 23 nL of compounds dissolved in DMSO, positive controls or DMSO only was transferred into the assay plate by a pintool work station (Kalypsys, San Diego, CA). The assay plates were incubated at 37 C/5% CO2 for 40 hours. After 5 uL per well of CellTiter-Glo reagent was added into each well of the assay plates, the plates were incubated for 30 min at room temperature and the luminescence intensity of the plates was measured using a ViewLux (PerkinElmer, Shelton, CT) plate reader.
Potency is read from the fitted curve at half-maximal effect.

Compound | Potency | activity, negative = cytotoxicity
O=C(O)CCCCCCCCCC(=O)O | 34.4 µM (active) | –
CC(C)OC(=O)C(C(=O)OC(C)C)=C1SC=CS1 | 26.6 µM (active) | –
CCCC[O][Al]([O]CCCC)[O]CCCC | inactive | –
COc1cc2nc(N3CCN(C(=O)C4CCCO4)CC3)nc(N)c2cc1OC (stereo not given) | inactive | –
CC(=O)c1ccc2ccc3ccccc3c2c1 | 60.8 µM (active) | –
C[C@@H]1NC(=O)[C@@H](N)CNC(=O)[C@H](C2CCNC(N)=N2)NC(=O)/C(=C/NC(N)=O)NC(=O)[C@H](CNC(=O)C[C@@H](N)CCCN)NC1=O (stereo not given in full) | inactive | –
CCC(C)SSC(C)CC (stereo not given) | inactive | –
CN(C)CCc1c[nH]c2ccc(CS(=O)(=O)N3CCCC3)cc12 | inactive | –
N=C(N)S(=O)O | inactive | –
Cc1cc(N)no1 | inactive | –
COc1cc(NS(=O)(=O)c2ccc(N)cc2)ncn1 | inactive | –
c1coc(Cn2cccc2)c1 | inactive | –
CCCCCCCCS(=O)(=O)O | inactive | –
CC(C)(C)C(=O)CC(=O)C(C)(C)C | inactive | –
O=C(OOC(=O)c1ccccc1)c1ccccc1 | inactive | –
CCCC(=O)CC | inactive | –
Nc1nc(Cl)cc(Cl)n1 | inactive | –
C/C(=N\O)c1ccc(OCC(=O)N2CCCCC2)cc1 | inactive | –
CCCCCCCCCCCBr | inactive | –
C[Si](C)(C)O[Si](O)(O)O | 61.1 µM (active) | –

Compound | Potency | activity, negative = cytotoxicity
CC/C=C\CCOC(=O)c1ccccc1 | inactive | –
CN(C)CCCN(C)C | – | -13% [at 8.53 µM]
CC(C)OCCO | inactive | –
c1cc2ccc3ccc4ccc5cccc6c(c1)c2c3c4c56 | – | 5.02% [at 3.82 µM]
CC[C@@]1(c2ccccc2)NC(=O)N(C)C1=O | inactive | –
CNCCc1ccccn1 | inactive | –
O=Cc1ccccc1S(=O)(=O)O | inactive | –
O=C(CCBr)N1CCN(C(=O)CCBr)CC1 | inactive | –
CC(C)=CCC/C(C)=C\C#N | inactive | –
CCCCOCCCC | inactive | –
CCN1CCN(C(=O)N[C@@H](C(=O)N[C@@H]2C(=O)N3[C@@H]2SC(C)(C)[C@H]3C(=O)O)c2ccccc2)C(=O)C1=O | inactive | –
CC(C)(Sc1cc(C(C)(C)C)c(O)c(C(C)(C)C)c1)Sc1cc(C(C)(C)C)c(O)c(C(C)(C)C)c1 | inactive | –
O=Cc1ccc(C(=O)O)cc1 | inactive | –
C=CCOC(=O)CCCCCCCC | inactive | –
Cc1cc(C)c(C)c(C)c1 | inactive | –
C=CCON/C(CCC)=C1\C(=O)CC(C)(C)C(C(=O)OC)=C1O | inactive | –
C=CCN1CCc2nc(N)sc2CC1 | inactive | –
CCCCCC(CC)OC(=O)CCCOc1ccc(Cl)cc1Cl (stereo not given) | inactive | –
COc1ccc2cc(CCC(C)=O)ccc2c1 | inactive | –
NCC1CCC(C(=O)Oc2ccc(CCC(=O)O)cc2)CC1 (stereo not given) | inactive | –

Source: PubChem BioAssay (Tox21)
